Source: PubChem BioAssay AID504840 (Johns Hopkins Ion Channel Center, 2011)
Among all 1,500 compounds or so, about 890 (59%) were called active.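 How the source made its calls: active means inhibition of the choline-evoked signal at any tested dose together with a fitted dose-response curve; inactive means no inhibition at any dose or no curve.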 The set was probably picked from earlier hits. Only a sample is shown. Results with a measured potency or affinity are listed apart.

These compounds were tested against High affinity choline transporter 1 (Homo sapiens) (UniProt Q9GZV3) (assay: CHT inhibitors, dose response, cell-based, 5-point CRC, membrane potential dye (AID 504840;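 further: 0% = buffer-only response and 100% = EC90 choline response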)). Conditions: HEK293-CHT, choline-induced depolarization, CHT with LV-to-AA double alanine mutation; series mostly up to 37 µM; inhibition: at the top concentration.
High affinity choline transporter 1 (Homo sapiens), sequence (Q9GZV3 whole entry, looked up): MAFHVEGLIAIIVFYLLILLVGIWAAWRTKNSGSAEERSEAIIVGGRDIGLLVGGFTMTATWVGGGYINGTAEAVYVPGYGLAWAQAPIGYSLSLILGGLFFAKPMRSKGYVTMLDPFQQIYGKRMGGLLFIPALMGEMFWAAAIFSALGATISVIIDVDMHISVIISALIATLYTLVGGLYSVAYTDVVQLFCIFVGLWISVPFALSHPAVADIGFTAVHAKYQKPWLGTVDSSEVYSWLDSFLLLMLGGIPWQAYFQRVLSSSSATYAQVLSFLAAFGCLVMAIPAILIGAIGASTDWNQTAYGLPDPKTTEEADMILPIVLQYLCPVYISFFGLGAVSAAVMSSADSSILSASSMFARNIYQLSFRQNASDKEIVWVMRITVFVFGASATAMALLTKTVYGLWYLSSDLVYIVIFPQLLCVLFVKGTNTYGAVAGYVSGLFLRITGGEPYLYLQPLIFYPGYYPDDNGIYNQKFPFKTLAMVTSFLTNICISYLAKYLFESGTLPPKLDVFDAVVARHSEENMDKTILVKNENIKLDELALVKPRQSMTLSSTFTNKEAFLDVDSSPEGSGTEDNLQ

inhibition, inactive:
CCOC(=O)c1cc2c(s1)-c1c(C)cccc1OC2 -5.26%
COc1ccc(C(=O)NC(=S)NNC(=O)c2ccc(C)cc2)cc1 27.9%
Cc1ccccc1NC(=S)NNC(=O)c1ccncc1 1.63%
Cc1ccc(C)c(NC(=O)c2cccc(Oc3ccc([N+](=O)[O-])cc3Cl)c2)c1 29.1%
O=C(Nc1ccc(F)cc1)N1CCN(CCc2ccccc2)CC1 32.2%
Cc1ccc(C#CC[N+]2(C)CCCCC2)cc1 62.4%
C#CC[N+]1(CC#Cc2ccc(C)cc2)CCCCC1 63.6%
Cc1cn([C@H](C(=O)NCCCCCCCCCCC(=O)N2CCN(C(=O)OC(C)(C)C)CC2)[C@@H](C)O)nn1 38%
CN(/N=C/c1cc(Cl)cc(Cl)c1O)C(=S)NC(C)(C)C 19.2%
O=C(CNC(=O)c1ccc(Cl)cc1Cl)OCC(=O)c1ccc2c(c1)OCCO2 56.5%
COc1cc(CCCN2C(=O)C(=O)NC[C@H]2Cc2cccc3ccccc23)cc(OC)c1OC 61.8%
O=S(=O)(Nc1nc2ccccc2s1)c1ccc(Cl)s1 27.1%
Cc1ccc(F)cc1NC(=O)c1ccc(NS(=O)(=O)c2ccc(Br)s2)cc1 64.1%
CCOC(=O)c1ccc(NC(=O)c2ccc(C)c(S(=O)(=O)N3CCOCC3)c2)cc1 22.8%
CC(NC(=O)Cc1ccc(S(=O)(=O)N2CCOCC2)s1)c1ccc(Cl)c(Cl)c1 (configuration not stated) 36.9%
O=C(Nc1ccccc1)c1nnn(Cc2ccccc2)c1NC(=O)C(F)(F)F 45.3%
O=C(O)CSc1cc(C(=O)c2ccccc2O)cn2c(=O)c3c(-c4ccccc4)csc3nc12 76.9%
Cc1ccc(-c2csc3nc(SCC(=O)Nc4ccc(Cl)c(C(=O)O)c4)[nH]c(=O)c23)cc1 41.6%
CCCc1cc(NCCN(C)C)n2c(nc3ccccc32)c1C#N 47.7%
O=S(=O)(Nc1nc2ccccc2nc1NCC1CCCO1)c1cc(Cl)ccc1Cl (configuration not stated) 28.4%
NC(=O)c1c(NC(=O)CN2C(=O)NC(Cc3ccccc3)C2=O)sc2c1CCC2 (configuration not stated) 51.4%
O=C(Nc1sc2c(c1C(=O)O)CCCC2)c1ccc(Cl)cc1 26.7%
O=C(NC1CCCC1)C(c1cccnc1)N(CCc1ccccc1)C(=O)c1ccco1 (configuration not stated) -5.07%
CC1CCC(NC(=O)c2ccc(NC3=NC4CS(=O)(=O)CC4S3)cc2)CC1 (configuration not stated) 54.4%
CC1CCC(NC(=O)Cn2c3c(c(-c4ccccc4Cl)cc2=O)CCC3)CC1 (configuration not stated) 44.9%
NC(N)=Nc1nc(CCN2C(=O)c3ccccc3C2=O)cs1 59.8%
CCN(CC)S(=O)(=O)c1cc(C(=O)N2CCc3ccccc32)ccc1Cl 14.8%
CC(C)n1c(O)c(N=NC(=O)CNC(=O)Cc2ccc(Cl)cc2)c2ccccc21 50.6%
CCCCn1nc2cc(C(=O)NC3CCc4ccccc43)ccc2c1OCC (configuration not stated) 48%
CC(Oc1ccc(Cl)cc1Cl)C(=O)Nc1ccc(S(=O)(=O)Nc2cnc3ccccc3n2)cc1 (configuration not stated) 71.6%
O=C(Nc1ccc(S(=O)(=O)Nc2nccs2)cc1)c1c(F)c(F)c(F)c(F)c1F 41.6%
Cc1ccc(NC(=O)CN(C)C(=O)COC(=O)CNS(=O)(=O)c2ccc(Br)cc2Cl)cc1 62.6%
O=C1C[C@H]2[C@H](CO)[C@@H](OC(=O)c3ccc(-c4ccccc4)cc3)C[C@H]2O1 47.8%
CC1(C)C(C=C(Cl)Cl)C1C(=O)Nc1ccc(S(=O)(=O)Nc2ncccn2)cc1 (configuration not stated) 48.7%
O=C(Nc1ccc(S(=O)(=O)Nc2cnc3ccccc3n2)cc1)c1ccc(Cl)c([N+](=O)[O-])c1 39.5%
CCC(Oc1ccccc1C)C(=O)Nc1ccc(S(=O)(=O)Nc2cc(C)on2)cc1 (configuration not stated) 47.4%
COC(=O)C1=C(N)Oc2cc(C)n(CCc3ccccc3)c(=O)c2C1c1cccnc1 (configuration not stated) 27.2%
CC(OC(=O)c1cc2sccc2n1C)C(=O)NC(C)(C)C (configuration not stated) 49.4%
COc1ccc(N2CCN(CC(=O)Nc3c(C)cc(C)cc3C)CC2)cc1 28.8%
CN(C)c1ccc(Nc2c3c4c(cccc4n(C)c2=O)C(=O)c2ccccc2-3)cc1 38.4%
O=C(CC(=O)c1c(F)cccc1Cl)c1ccccc1O 51%
CC(=O)c1cc2c(cc1NC(=O)CCNC(=O)c1ccccc1Cl)OCO2 49.1%
CCCCOC(=O)c1ccc(NC(=O)c2cc(Cl)c(Cl)cc2C(=O)O)cc1 43.3%
CCCCNS(=O)(=O)c1ccc(NC(=O)Cc2ccccc2[N+](=O)[O-])cc1 56.2%
Cc1ccc2[nH]c3c(c2c1)CN(C(=O)CN1CCN(Cc2ccc4c(c2)OCO4)CC1)CC3 53.2%
CCOc1[nH]c(/N=C/c2ccco2)c(C#N)c1C#N 30.8%
CC(C)(C)C(=O)N1CCN(c2ccc(NC(=O)c3ccc4c(c3)OCCO4)cc2)CC1 40.2%
Cc1ccc(CNC(=O)N[C@@H](Cc2ccccc2)C(=O)O)cc1 10.7%
COc1ccc(C(=O)NC(=S)NNC(=O)CCc2ccccc2)cc1 23.3%
CC1=C(C(=O)OC(C)C)C(c2ccc(Br)s2)NC(=O)N1C (configuration not stated) 45.8%
COC(=O)CCCCCN1C(=O)NC(C2CC2)C(C(=O)OCc2ccccc2)=C1C (configuration not stated) 22.5%
CCOC(=O)c1cnc2c(Cl)cc(Cl)cc2c1NCCOCCO 66.2%
O=C(CS(=O)(=O)Nc1ccc(F)cc1Cl)Nc1ccc(F)cc1Cl 26.4%
CC(C(=O)NC1CCS(=O)(=O)C1)N1C(=O)/C(=C/c2ccc(Cl)cc2)SC1=S (configuration not stated) 45%
Cc1ccc(S(=O)(=O)NCCC(=O)NC(C)CCc2ccccc2)cc1 (configuration not stated) 46.8%
Cc1n[nH]c(=O)c2c(NC(=O)CSc3nc4ccccc4c(=O)n3C(C)C)oc(C)c12 66.6%
CC(C)n1c(=S)[nH]c2cc(Cl)ccc21 54.5%
CCn1cc(C(=O)N(CCC(C)C)c2c(N)n(Cc3ccccc3)c(=O)[nH]c2=O)c(=O)c2ccc(C)nc21 41.2%
Fc1ccc(-c2nc3c(-c4ccc(F)cc4)cnn3cc2CCN2CCOCC2)cc1 44.1%
CN1CCN(c2ccc(NC(=O)c3ccc(Cl)cc3Cl)cc2)CC1 46%
CSC1=C(C#N)C(c2ccncc2)C(C(=O)Nc2ccccc2)=C(C)N1 (configuration not stated) 42.5%
CCN(CCNC(=O)CN1CCN(Cc2ccc(Cl)cc2)C1=O)c1ccccc1 0.273%
Cc1ccccc1Nc1c(-c2ccncc2)nc2ccc(Br)cn12 31%
Cc1ccc(NC(=S)Nc2ccc(F)cc2)cc1C 44.3%
Cc1ccc(NC(=S)Nc2cccc3cnccc23)cc1C 66.3%
COc1ccc([N+](=O)[O-])c(S(=O)(=O)c2ccccc2)n1 39.3%
Cc1cc2c(ncn2Cc2ccccc2)c([N+](=O)[O-])c1C 76.9%
COc1ccc(OCc2cccc(C(=O)Nn3cc([N+](=O)[O-])cn3)c2)cc1 34.8%
CCN(CC)S(=O)(=O)c1ccc(/C=C/C(=O)NC2CCCCC2)cc1 61.1%
CC(C)c1cc(C(=O)NNC(=S)NC2CCCCC2)cs1 25.6%
O=C(CCc1ccc(S(=O)(=O)N2CCOCC2)cc1)N1CCc2ccccc2C1 48.3%
COc1ccc(S(=O)(=O)N2CCC(C(=O)N3CCc4ccccc4C3)CC2)cc1 51%
CNCC(O)c1ccc(O)c(O)c1 (configuration not stated) 53.6%
C#CC[N+](CC)(CC)CC#Cc1ccccc1 61.8%
Cc1cc(=O)[nH]c(SCC(=O)/C=C2\N(C)c3ccccc3C2(C)C)n1 36.3%
CC(=O)Oc1ccc(C(=O)Nc2ccc(S(=O)(=O)NCC3CCCO3)cc2)cc1 (configuration not stated) 30.6%
Cn1cnnc1Sc1ccc(C(=O)NCCC(c2ccccc2)c2ccccc2)cc1[N+](=O)[O-] 67%
COc1cc(C(=O)NC(=S)NNC(=O)[C@H]2C[C@@H]2c2ccccc2)cc(OC)c1OC 9.51%
Cc1ccc(N2CC(C(=O)Nc3ncc([N+](=O)[O-])s3)CC2=O)cc1 (configuration not stated) 34.5%
O=C(Nc1ncc([N+](=O)[O-])s1)C1CC(=O)N(c2ccc(F)cc2)C1 (configuration not stated) 50.3%
CCCCCC(=O)c1ccc(O)cc1O 43.6%
CCN(CC)CCCNC(=O)c1cn(CC)c2ccc(S(=O)(=O)N(C)C3CCCCC3)cc2c1=O 51.1%
CCCCn1c(SCc2nnc(-c3ccccc3)o2)nc2c1c(=O)n(C)c(=O)n2C 23.6%
Cn1nc(C(=O)NCCCN2CCCCC2)c2c1-c1ccccc1SC2 62.5%
CC1CCCC(C)N1CCCNC(=O)c1ccc2c(c1)NC(=O)c1ccccc1S2 (configuration not stated) 58.5%
CCCCCCCCCCCCN1[C@@H](CC(=O)O)c2cc(C(F)(F)F)ccc2S1(=O)=O 40%
CN(Cc1ccccc1F)C(=O)CCCNC(=O)c1ccc(Cl)cc1 47%
Cn1c2ccccc2c(=O)c2c(O)cccc21 15.4%
O=C(c1cnn2c(C(F)(F)F)cc(-c3cccs3)nc12)N1CCN(Cc2ccccc2)CC1 36.1%
C#CCNc1c2c(nc3ncnn13)CC(C)CC2 (configuration not stated) 35.4%
CC(C)Cn1c(N)c(C(=O)COC(=O)CCNS(=O)(=O)c2ccccc2)c(=O)n(C)c1=O 65%
Cc1ccccc1OCCC(=O)OCC(=O)c1c(N)n(CC(C)C)c(=O)n(C)c1=O 69.1%
CCc1c(C)nc2ncnn2c1NCCc1ccc(Cl)cc1 28.3%
O=C(C1CCN(S(=O)(=O)c2ccc3ccccc3c2)CC1)N1CCN(c2ncccn2)CC1 47.8%
CCn1c(N2CCN(S(=O)(=O)c3ccc(OC)cc3)CC2)nc2ccccc21 56.7%
O=C(COc1ccccc1/C=C1\SC(=O)NC1=O)Nc1ccccc1 52.7%
CCN(CC)C(=O)CSc1nc2ccc(NC(=O)CSc3nccn3C)cc2s1 79.5%
Cc1ccc2c(c1)N(S(=O)(=O)c1ccc(CN3C(=O)c4cccnc4C3=O)s1)CCO2 28.7%
O=C(Cn1nc(-c2ccccc2)ccc1=O)NCc1ccc(F)cc1 55.3%
O=[N+]([O-])c1cc(-c2ncccn2)c([N+](=O)[O-])s1 49.9%
Cc1cc(C(=O)CSc2n[nH]c(N)n2)c(C)n1-c1ccc(F)cc1 24.1%
Cn1c(CN2CCCC2)c(C#N)c2ccccc21 30.8%
NS(=O)(=O)c1ccc(CCNCc2cc(Cl)ccc2OCc2ccccc2)cc1 16.5%
Cc1cccc(NC(=O)c2ccccc2O)c1C 38%
Cc1nnc(SC(C)C(=O)Nc2sc3c(c2C#N)CCCC3)[nH]c1=O (configuration not stated) 23.2%
CCOC(=O)C1CCN(C(=O)CSCc2nc(-c3ccc(OCC)cc3)oc2C)CC1 41.5%
Cc1nc([N+](=O)[O-])c(Br)n1Cc1ccccc1 30.2%
